PubChem BioAssay AID463173 (ICCB-Longwood Screening Facility, Harvard Medical School, 2010)
The campaign covered roughly 52,000 compounds. About 1,700 (3.3%) were called active. Rule as the data show it: active = survival mostly below about 52% (no sharp cut-off); inactive = mostly above about 56%. This excerpt belongs to a sample that is enriched for actives.

These compounds were tested on Wild type (assay: S. aureus survival, RN4220 and DeltatarO strains – OD600, teichoic acid synthesis inhibitors, primary screen (AID 463173)). Conditions: S. aureus RN4220 wild type/DeltatarO growth, OD600, 18 h, stronger effect = lower value, screened at 18.75 µg/mL (by protocol).

| Compound | survival |
| --- | --- |
| CCN(C(=O)Cc1nc(-c2ccc(OC)cc2)no1)c1cccc(Cl)c1 | 84% (inactive) |
| COc1cc(OC)cc(C(=O)Nc2ccccc2-c2nc3ccccc3s2)c1 | 41% (inactive) |
| CC(C(=O)Nc1ccc(F)c(Cl)c1)N1Cc2ccccc2C1=O (stereo unspecified) | 0% (active) |
| O=c1c2c3c(sc2nnn1Cc1ccc(Br)cc1)CCCC3 | 28% (inactive) |
| CC1CCCCN1CC(=O)N1CCN(C(=O)CN2CCCCC2C)CC1 (stereo unspecified) | 106% (inactive) |
| CCOC(=O)c1c(C)sc(-c2c(-c3ccc(OC)c(F)c3)[nH]c3[nH]c(=O)[nH]c(=O)c23)c1O | 111% (inactive) |
| COc1ccccc1C(=O)NCCn1cc(SCc2ccccc2Cl)c2ccccc21 | 28% (inactive) |
| COc1ccc(N2CCN(CCCNC(=O)c3cnn(-c4ccc(F)cc4)c3-n3cccc3)CC2)cc1 | 77% (inactive) |
| Cc1cccc(N2CC(c3nc4ccccc4n3CCC3CCCCC3)CC2=O)c1 (stereo unspecified) | 44% (inactive) |
| CC(O)c1nc2ccccc2n1Cc1ccccc1 (stereo unspecified) | 100% (inactive) |
| COc1ccc(-n2nc3cc(C)c(NC(=O)COc4cccc(C)c4)cc3n2)cc1 | 78% (inactive) |
| Clc1ccc(CCNC(c2nnc(-c3ccccc3)o2)c2ccccc2Cl)cc1 (stereo unspecified) | 3% (active) |
| CCOC(=O)C1CCC(CN(Cc2cccc(Br)c2)S(=O)(=O)c2ccc(Cl)cc2)CC1 (stereo unspecified) | 90% (inactive) |
| Cc1cccn2c(=O)c3cc(C(=O)NCC(C)C)sc3nc12 | 80% (inactive) |
| CCOc1ccccc1NC(=O)N1CCc2c(sc3c2CCCC3)C1c1ccccc1 (stereo unspecified) | 75% (inactive) |
| COC(=O)c1scc(-c2ccc(C)cc2)c1S(=O)(=O)N1CCN(c2ccc(F)cc2)CC1 | -6% (active) |
| COC(=O)c1sccc1S(=O)(=O)N(CC(=O)Nc1cccc(C)c1C)c1ccc(C)c(C)c1 | 69% (inactive) |
| COc1ccc(-c2nc(S(=O)(=O)c3ccc(Cl)cc3)c(N3CCCCCC3)o2)cc1 | 64% (inactive) |
| COc1ccc2c(c1)CCc1c(C(=O)Nc3c(C)nn(Cc4ccccc4C)c3C)noc1-2 | 26% (inactive) |
| CCCNC(=O)CCSc1nc(-c2ccc3c(c2)OCO3)cc(C(F)(F)F)n1 | 84% (inactive) |
| CCC(Oc1ccc(F)cc1)C(=O)Nc1nc2c(s1)CCCC2 (stereo unspecified) | 76% (inactive) |
| COc1cc(/C=C(\C#N)c2nc3ccccc3[nH]2)ccc1OCc1cccc(C(F)(F)F)c1 | 66% (inactive) |
| CCOCCCNC(=O)c1ccc(-c2nc(CS(=O)(=O)c3ccccc3)c(C)o2)cc1 | 87% (inactive) |
| CCc1ccccc1NC(=O)[C@@H](c1ccccc1)N1Cc2ccccc2C1=O | 22% (inactive) |

| Compound | survival |
| --- | --- |
| CCOC(=O)c1ccc(NC(=O)c2cc3sccc3n2Cc2ccc(Cl)cc2)cc1 | 87% (inactive) |
| COc1ccc(CCNC(=O)c2cc3c(s2)-c2c(C)cccc2OC3)c(OC)c1 | 103% (inactive) |
| CCCCN(Cc1ccco1)C(=O)c1cc2c(s1)-c1c(C)cccc1OC2 | 13% (active) |
| CCN(C(=O)CSc1nc2ccccc2n1Cc1cc(C)ccc1C)c1ccccc1 | 72% (inactive) |
| CNS(=O)(=O)c1cn(CC(=O)Nc2ccc(C)cc2C)cc1S(=O)(=O)NC | 121% (inactive) |
| Cc1nc2c3ccccc3nc(NNC(=O)CCC(=O)N3CCN(c4ccccc4)CC3)n2n1 | 81% (inactive) |
| CCOC(=O)c1c(NC(=O)c2ccc(F)cc2)sc2c1CCC(CC)C2 (stereo unspecified) | 3% (active) |
| CC1CCc2onc(C(=O)N3CCN(c4ccccc4)CC3)c2C1 (stereo unspecified) | 121% (inactive) |
| COCCCNC(=O)C1CCCN(C(=O)c2cnn(-c3ccc(F)cc3)c2-n2cccc2)C1 (stereo unspecified) | 128% (inactive) |
| COc1ccc(Nc2nc(-c3ccc(C)cc3)nc3ccccc23)c(OC)c1 | 70% (inactive) |
| CCOC(=O)c1c(NC(=O)CCCOc2ccc(C(C)(C)C)cc2)sc2c1CCC2 | 7% (active) |
| COc1ccc(-n2nnc(-c3nc(-c4cccs4)no3)c2N)cc1OC | 100% (inactive) |
| Cc1ccc2nc(-c3ccncc3)c(Nc3ccccc3C)n2c1 | 101% (inactive) |
| CCn1c2ccccc2c2cc(CN3CCN(Cc4ccc(OC)c(OC)c4)CC3)ccc21 | 14% (active) |
| N#Cc1c(-n2ncnc2-c2ccc(F)cc2)sc2c1CCCCC2 | -2% (active) |
| CCn1c2c(c(=O)n3ncc(C(=O)Nc4ccc(F)cc4Cl)c13)CN(Cc1ccc(OC)cc1)CC2 | 14% (active) |
| Cc1cc(S(=O)(=O)N(C)CCc2ccccc2)ccc1-n1cnnn1 | 99% (inactive) |
| COCCN1C(=O)c2[nH]nc(-c3ccccc3O)c2C1c1ccc(Cl)c(Cl)c1 (stereo unspecified) | 3% (active) |
| COc1cccc(C(=O)N2c3ccc(C)cc3C(C)(c3ccccc3)CC2(C)C)c1 (stereo unspecified) | -2% (active) |
| CC(C)CC(NC(=O)C1CCCCC1)C(=O)Nc1cccc(C(F)(F)F)c1 (stereo unspecified) | 64% (inactive) |
| Cc1cccc(-c2nc3c4ccccc4n(Cc4cccc(Cl)c4)c(=O)n3n2)c1 | 113% (inactive) |
| Cc1sc(NC(=O)C2c3ccccc3Oc3ccccc32)c(C(=O)OC(C)C)c1C | 62% (inactive) |
| O=C(NCc1ccc(Cl)cc1)c1ccc2oc(=O)n(Cc3ccccc3)c2c1 | 129% (inactive) |
| CCOC(=O)c1ccc(NS(=O)(=O)c2cc(Br)cc3c2N(C(C)=O)C(C)C3)cc1 (stereo unspecified) | 83% (inactive) |

| Compound | survival |
| --- | --- |
| COc1ccc(CCNC(c2ccc(F)cc2)c2nnc(-c3ccccc3Cl)o2)cc1OC (stereo unspecified) | 49% (inactive) |
| CC1(C)C(=O)NC(=O)N1CN1C(=O)NC(=O)C1(C)C | 111% (inactive) |
| COc1ccc(C(=O)NCCN=C2NS(=O)(=O)c3ccccc32)cc1 | 108% (inactive) |
| CCOc1ccc(-n2c(SCC(=O)N3CCCCC3)nc3c([nH]c4ccccc43)c2=O)cc1 | 94% (inactive) |
| CCCn1c(SCC(=O)N2CCCC2)nnc1C(C)C | 105% (inactive) |
| Cc1ccc(Nc2nc(Nc3ccc(C)c(C)c3)nc(N3CCOCC3)n2)cc1C | 73% (inactive) |
| CCCc1cnc2c(c1SCC(=O)NCc1ccc(C)cc1)c(=O)n(C)c(=O)n2C | -6% (active) |
| Cc1cc(OCC(=O)Nc2ccc(C(=O)OC3CCCCC3)cc2)cc(C)c1Cl | 52% (inactive) |
| CN(C)c1ccc(NC(=O)CSc2nc3ccsc3c(=O)n2CCCCCC(=O)O)cc1 | 70% (inactive) |
| COc1ccc(-c2nc3scc(CCNS(=O)(=O)c4cccs4)n3n2)cc1 | 1% (active) |
| COc1ccc(CN2C(=O)N(c3ccc(F)cc3)C(=O)C2CC(=O)Nc2ccccc2)cc1 (stereo unspecified) | 79% (inactive) |
| COCCCNC(=O)C1CCN(Cc2cc3ccccc3n2Cc2ccccc2C)CC1 | 78% (inactive) |
| O=C(C1CCN(c2ncnc3c2nc2n3CCCCC2)CC1)N1CCN(c2cccc(Cl)c2)CC1 | 57% (inactive) |
| O=S(=O)(c1ccccc1)c1nc(-c2ccccc2F)oc1N1CCOCC1 | 77% (inactive) |
| COC(=O)c1ccc(Cl)cc1NC(=O)N(C)CCc1c(C)nn(C)c1C | 111% (inactive) |
| COc1ccc(N2CCN(Cc3nnc(-c4ccc5c(c4)OCO5)o3)CC2)cc1 | 81% (inactive) |
| COc1cc(OC)c(NC(=O)CSc2nccn2C)cc1Cl | 75% (inactive) |
| O=C(Nc1ccccc1C(F)(F)F)C1(S(=O)(=O)c2ccc(Cl)cc2)CC1 | 94% (inactive) |
| Cc1ccc(C)c(NC(=O)Cn2c(=O)n(CC3CCCO3)c(=O)c3ccccc32)c1 (stereo unspecified) | 119% (inactive) |
| COc1ccc(C(=O)Nc2nc3ccccc3n2CCOc2ccc(Cl)cc2)cc1 | 4% (active) |
| COc1ccc(OC)c(CNS(=O)(=O)c2c(C(=O)N3CCCCCC3)c(C)n(C)c2C)c1 | 135% (inactive) |
| Cc1ccc(S(=O)(=O)c2nc(-c3ccc(F)cc3)oc2N2CCN(c3ccccc3)CC2)cc1 | 115% (inactive) |
| CCc1ccc(NC(=O)C2CCCN(S(=O)(=O)c3ccc(F)cc3)C2)cc1 (stereo unspecified) | 75% (inactive) |
| FC(F)(F)Sc1ccc2noc(-c3ccccc3)c2c1 | 115% (inactive) |

| Compound | survival |
| --- | --- |
| CC(C)CSc1nnc(-c2ccccc2)c(-c2ccccc2)n1 | -4% (active) |
| CCc1ccc(-c2nn(-c3ccc(OC)cc3)c3c2cnc2ccc(OC)cc23)cc1 | 9% (active) |
| CC(C)NC(=O)CSc1cn(CC(=O)N2CCCCCC2)c2ccccc12 | 95% (inactive) |
| COc1cc(N(C(=O)c2ccco2)C(C(=O)NC2CCCC2)c2ccc(C)cc2)ccc1-n1cnnn1 (stereo unspecified) | 105% (inactive) |
| CCOc1ccc(NC(=O)c2ccc(-c3nc(COc4ccccc4)c(C)o3)cc2)cc1 | 89% (inactive) |
| CCOc1ccccc1NC(=O)c1cnn2c(C(F)F)cc(-c3ccccc3)nc12 | 52% (inactive) |
| CC(=O)N1CCCc2cc(S(=O)(=O)N3CCCC(C(=O)Nc4ccc(C)c(F)c4)C3)ccc21 (stereo unspecified) | 73% (inactive) |
| COc1ccc(CCNC(=O)c2ccc3c(c2)N(Cc2ccc(Cl)cc2)C(=O)c2ccccc2S3)cc1OC | 55% (inactive) |
| Cc1noc2nc(C(=O)O)nc(N3CCCCC3)c12 | 73% (inactive) |
| Cc1ccc(CN2CCC(CNC(=O)Nc3ccc(Cl)cc3)C2)cc1 (stereo unspecified) | 53% (inactive) |
| CCOCCc1nn2c(=O)cc(COC(=O)CNC(=O)c3cccc(C)c3)nc2s1 | 84% (inactive) |
| CCOC(=O)c1c(S(=O)(=O)N2CCC(C(=O)Nc3ccc(OCC)cc3)CC2)c(C)n(C)c1C | 125% (inactive) |
| CC(=O)c1ccc(S(=O)(=O)Nc2ccc(-c3ccc(N4CCCCCC4)nn3)cc2)cc1 | 83% (inactive) |
| CCN(C(=O)Cn1c(C(=O)OC)cc2sccc21)c1cccc(C)c1 | 73% (inactive) |
| CCOc1ccc(-c2nc3c(c(SCC(=O)N4CCCCC4)n2)Cc2cccc(OC)c2O3)cc1 | 75% (inactive) |
| Cc1ccc(C(=O)N2CCCCC2)cc1NC(=O)c1nsc2ccccc12 | -6% (active) |
| Cc1ccc(CNCc2c(C(=O)O)n(Cc3ccccc3C)c3cc(C)ccc23)cc1 | 63% (inactive) |
| Cc1ccc(NC(=O)CSc2nc3nc(C)c(Cc4ccccc4)c(C)n3n2)cc1 | 47% (inactive) |
| CCOC(=O)c1nc(Nc2ccc(C(C)=O)cc2)c2ccccc2n1 | 81% (inactive) |
| COc1ccc(NC(=O)CC2C(=O)N(c3ccc(F)cc3)C(=O)N2Cc2ccco2)cc1 (stereo unspecified) | 90% (inactive) |
| COc1ccc(C2CC(=O)c3cc(-c4nc(-c5cccc(Cl)c5)cs4)c(=O)[nH]c3C2)cc1 (stereo unspecified) | 67% (inactive) |
| CCc1cccc(-n2c(C)nc3c(cnn3-c3ccc(Cl)cc3)c2=O)c1 | -2% (active) |
| O=S1(=O)c2ccccc2N(Cc2cccc(Cl)c2)c2ccccc21 | -2% (active) |
| Cc1c(C(=O)N2CCC(C)CC2)c(S(=O)(=O)NCc2ccc(Cl)cc2)c(C)n1C | 133% (inactive) |
